Assay results as given in PubChem BioAssay AID1508601 (ICCB-Longwood Screening Facility, Harvard Medical School, 2020).
Values joined by “and” are separate entries in the source; they are usually repeats but may differ in a detail not shown here. Identical values can stand only once. Among all 5,700 compounds or so, about 85 (1%) were called active. No stated cut-off is given here; in the data, active means p53-positive nuclei above about 36% (passing the limit was not always enough); inactive means the rest. The sample as a whole holds a higher share of actives than the screen did.

What was measured:
[1] = p53 stabilisation in HPV-positive human cells, imaging, p53-positive nuclei imaging, 24 h, 48 h (AID 1508601); conditions: 24/48 h
[2] = target: Cellular tumor antigen p53 (Homo sapiens) (UniProt P04637); assay: as above; conditions: 24/48 h, stronger effect = higher value
Cellular tumor antigen p53 (Homo sapiens), sequence (P04637 whole entry, looked up): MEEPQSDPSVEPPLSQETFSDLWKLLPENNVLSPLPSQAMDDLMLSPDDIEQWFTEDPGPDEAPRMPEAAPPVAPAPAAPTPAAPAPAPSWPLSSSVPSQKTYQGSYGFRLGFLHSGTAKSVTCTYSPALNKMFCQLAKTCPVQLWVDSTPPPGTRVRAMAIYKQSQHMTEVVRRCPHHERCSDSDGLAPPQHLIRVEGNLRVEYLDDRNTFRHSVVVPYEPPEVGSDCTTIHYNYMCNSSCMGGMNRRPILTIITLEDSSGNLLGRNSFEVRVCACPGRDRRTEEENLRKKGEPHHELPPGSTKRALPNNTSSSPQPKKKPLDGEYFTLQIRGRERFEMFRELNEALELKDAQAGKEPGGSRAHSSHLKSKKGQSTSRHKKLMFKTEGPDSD

[3] = measured here: cell number at 24 h, Library stock concentration: 80 uM
[4] = measured here: cell number at 24 h, Library stock concentration: 400 uM
[5] = measured here: cell number at 24 h, Library stock concentration: 2 mM
[6] = measured here: cell number at 24 h, Library stock concentration: 10 mM
[7] = measured here: cell number at 48 h, Library stock concentration: 80 uM
[8] = measured here: cell number at 48 h, Library stock concentration: 400 uM
[9] = measured here: cell number at 48 h, Library stock concentration: 2 mM
[10] = measured here: cell number at 48 h, Library stock concentration: 10 mM
[11] = Library stock concentration: 80 uM
[12] = Library stock concentration: 400 uM
[13] = Library stock concentration: 2 mM
[14] = Library stock concentration: 10 mM
[15] = measured here: p53 positive nuclei at 24 h, Library stock concentration: 80 uM
[16] = measured here: p53 positive nuclei at 24 h, Library stock concentration: 400 uM
[17] = measured here: p53 positive nuclei at 24 h, Library stock concentration: 2 mM
[18] = measured here: p53 positive nuclei at 24 h, Library stock concentration: 10 mM
[19] = measured here: cell number at 24 h, Library stock concentration: 3.33 mM
[20] = measured here: cell number at 48 h, Library stock concentration: 3.33 mM
[21] = Library stock concentration: 3.33 mM
[22] = measured here: p53 positive nuclei at 24 h, Library stock concentration: 3.33 mM

In the case of CC(NC(=O)c1cc(Cl)ccc1Oc1ccc(F)cc1)c1ccc(C(=O)O)cc1 (stereo unspecified), the nuclei count, normalised [1, 3] is reported as 115%, the nuclei count, normalised [1, 4] is reported as 119% and the nuclei count, normalised [1, 5] is reported as 117%. It also gave a nuclei count, normalised [1, 6] of 107%, a nuclei count, normalised [1, 7] of 117% and a nuclei count, normalised [1, 8] of 115%. For the same compound, the nuclei count, normalised [1, 9] was 114%, the nuclei count, normalised [1, 10] was 108% and the p53-positive nuclei, normalised [2, 11] was 0.0152% (inactive). The p53-positive nuclei, normalised [2, 12] was -0.136% (inactive), the p53-positive nuclei, normalised [2, 13] was -0.0948% (inactive) and the p53-positive nuclei, normalised [2, 14] was -0.00827% (inactive). It also gave a p53-positive nuclei, normalised [2, 15] of -0.00172%, a p53-positive nuclei, normalised [2, 16] of -0.0227% and a p53-positive nuclei, normalised [2, 17] of -0.0802%. For the same compound, the p53-positive nuclei, normalised [2, 18] was -0.136%.
For O=C1OC[C@@H](Cc2cccc(O)c2)[C@@H]1Cc1cccc(O)c1, the nuclei count, normalised ([1]; measured here: cell number at 24 h, concentration not given here) was 111%, the nuclei count, normalised ([1]; measured here: cell number at 48 h, concentration not given here) was 114% and the p53-positive nuclei, normalised ([2]; concentration not given here) was -0.147% (inactive). For the same compound, the p53-positive nuclei, normalised ([2]; measured here: p53 positive nuclei at 24 h, concentration not given here) was -0.118%.
In the case of COC1C[C@H]2CCC(C)[C@@](O)(O2)C(=O)C(=O)N2CCCC[C@H]2C(=O)OC(C(C)CC2CCC(OP(C)(C)=O)C(OC)C2)CC(=O)C(C)C=C(C)C(O)C(OC)C(=O)C(C)CC(C)C=CC=CC=C1C (stereo partly specified), the nuclei count, normalised [1, 19] is reported as 108%, the nuclei count, normalised [1, 20] is reported as 105% and the p53-positive nuclei, normalised [2, 21] is reported as -0.656% (inactive). It also gave a p53-positive nuclei, normalised [2, 22] of -0.202%.
Work on CS(=O)(=O)N1CCN(Cc2cc3nc(-c4cccc5[nH]ncc45)nc(N4CCOCC4)c3s2)CC1 yielded a nuclei count, normalised ([1]; measured here: cell number at 24 h, Library stock concentration: 46 uM) of 89.1%, a nuclei count, normalised [1, 3] of 105% and a nuclei count, normalised ([1]; measured here: cell number at 24 h, Library stock concentration: 278 uM) of 97%. For the same compound, the nuclei count, normalised [1, 4] was 93.5%, the nuclei count, normalised ([1]; measured here: cell number at 24 h, Library stock concentration: 1.67 mM) was 84.9% and the nuclei count, normalised [1, 5] was 94%. The nuclei count, normalised [1, 19] was 97.5%, the nuclei count, normalised [1, 6] was 66.1% and 64.1% and the nuclei count, normalised ([1]; measured here: cell number at 48 h, Library stock concentration: 46 uM) was 97%. It also gave a nuclei count, normalised [1, 7] of 109%, a nuclei count, normalised ([1]; measured here: cell number at 48 h, Library stock concentration: 278 uM) of 100% and a nuclei count, normalised [1, 8] of 93.5%. It also gave a nuclei count, normalised ([1]; measured here: cell number at 48 h, Library stock concentration: 1.67 mM) of 87.3%, a nuclei count, normalised [1, 9] of 89.3% and a nuclei count, normalised [1, 20] of 101%. For the same compound, the nuclei count, normalised [1, 10] was 56.3% and 65.9%, the p53-positive nuclei, normalised ([2]; Library stock concentration: 46 uM) was -0.00738% (inactive) and the p53-positive nuclei, normalised [2, 11] was -0.168% (inactive). The p53-positive nuclei, normalised ([2]; Library stock concentration: 278 uM) was -0.0603% (inactive), the p53-positive nuclei, normalised [2, 12] was -0.297% (inactive) and the p53-positive nuclei, normalised ([2]; Library stock concentration: 1.67 mM) was -0.0683% (inactive). For the same compound, the p53-positive nuclei, normalised [2, 13] was -0.297% (inactive), the p53-positive nuclei, normalised [2, 21] was -0.619% (inactive) and the p53-positive nuclei, normalised [2, 14] was -0.184% (inactive) and -0.277% (inactive). It also gave a p53-positive nuclei, normalised ([2]; measured here: p53 positive nuclei at 24 h, Library stock concentration: 46 uM) of -0.0723%, a p53-positive nuclei, normalised [2, 15] of 0.26% and a p53-positive nuclei, normalised ([2]; measured here: p53 positive nuclei at 24 h, Library stock concentration: 278 uM) of -0.0265%. For the same compound, the p53-positive nuclei, normalised [2, 16] was -0.0433%, the p53-positive nuclei, normalised ([2]; measured here: p53 positive nuclei at 24 h, Library stock concentration: 1.67 mM) was -0.14% and the p53-positive nuclei, normalised [2, 17] was -0.0447%. For the same compound, the p53-positive nuclei, normalised [2, 22] was -0.329% and the p53-positive nuclei, normalised [2, 18] was -0.00819% and -0.118%.
Compound Cc1c(CN2CCN(C(=O)C(C)O)CC2)sc2c(N3CCOCC3)nc(-c3cnc(N)nc3)nc12 (stereo unspecified) has a nuclei count, normalised [1, 3] of 107%, a nuclei count, normalised [1, 4] of 110% and a nuclei count, normalised [1, 5] of 89.3%. The nuclei count, normalised [1, 19] was 82.6%, the nuclei count, normalised [1, 6] was 84.4% and the nuclei count, normalised [1, 7] was 113%. For the same compound, the nuclei count, normalised [1, 8] was 112%, the nuclei count, normalised [1, 9] was 89% and the nuclei count, normalised [1, 20] was 84%. The nuclei count, normalised [1, 10] was 88.2%, the p53-positive nuclei, normalised [2, 11] was 0.00265% (inactive) and the p53-positive nuclei, normalised [2, 12] was -0.106% (inactive). For the same compound, the p53-positive nuclei, normalised [2, 13] was -0.151% (inactive), the p53-positive nuclei, normalised [2, 21] was -0.349% (inactive) and the p53-positive nuclei, normalised [2, 14] was -0.157% (inactive). For the same compound, the p53-positive nuclei, normalised [2, 15] was 0.036%, the p53-positive nuclei, normalised [2, 16] was -0.106% and the p53-positive nuclei, normalised [2, 17] was -0.151%. For the same compound, the p53-positive nuclei, normalised [2, 22] was -0.356% and the p53-positive nuclei, normalised [2, 18] was -0.0302%.
COc1ccc(-c2nc(N3CCOCC3)c3sc(CN(C)c4ncc(C(=O)NO)cn4)cc3n2)cn1 gave a nuclei count, normalised [1, 3] of 47.5%, a nuclei count, normalised [1, 4] of 43.3% and a nuclei count, normalised [1, 5] of 39.6%. The nuclei count, normalised [1, 19] was 33.2%, the nuclei count, normalised [1, 6] was 31.5% and the nuclei count, normalised [1, 7] was 22.9%. The nuclei count, normalised [1, 8] was 21.1%, the nuclei count, normalised [1, 9] was 24.2% and the nuclei count, normalised [1, 20] was 21.9%. The nuclei count, normalised [1, 10] was 19%, the p53-positive nuclei, normalised [2, 11] was 96.8% (active) and the p53-positive nuclei, normalised [2, 12] was 94.6% (active). The p53-positive nuclei, normalised [2, 13] was 98.6% (active), the p53-positive nuclei, normalised [2, 21] was 65.1% (active) and the p53-positive nuclei, normalised [2, 14] was 81.6% (active). It also gave a p53-positive nuclei, normalised [2, 15] of 77.1%, a p53-positive nuclei, normalised [2, 16] of 75.3% and a p53-positive nuclei, normalised [2, 17] of 81.2%. For the same compound, the p53-positive nuclei, normalised [2, 22] was 43.2% and the p53-positive nuclei, normalised [2, 18] was 59%.
